The source of these data is the supplement of paper PMC10732440.

± gives the standard deviation of the averaged measurements.

The first assay concerns Caenorhabditis elegans N2 infected with Nematocida parisii ERTm1. Kind of assay: progeny production relative to DMSO uninfected control; higher = more progeny despite microsporidia infection (inhibition of infection with low host toxicity). The note with it: infection time 6 days; 40 µM. On the procedure:
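Bleach-synchronised C. elegans N2 L1 larvae (100 per well) were grown in 96-well plates in K-medium with 5x E. coli OP50 and 15,000 N. parisii spores/uL, plus Pandemic Response Box compound at 100 uM or 40 uM (1% DMSO), for 6 days at 21 C with shaking. Worms were stained with Rose Bengal, scanned on a flatbed scanner and counted with WorMachine. Progeny production is given as % of the DMSO uninfected control (triplicate wells), so higher values mean the compound restores progeny despite infection.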
Compound `CCCCOC(=O)Nc1cc2nc(C3CCCCC3)[nH]c2cc1N(CC)CC` displayed a progeny production of 6.28 ± 3%.
The same measure, in the same setting: the figure for `CCCNc1ccc(S(=O)(=O)Nc2cc(C)on2)cc1` is 3.09 ± 1.4%; for `Cc1cccc(C)c1C(=O)Nc1nc(-c2ccccn2)cc2ccccc12` it is 4.99 ± 2.4%; for `CC(C)Oc1ccc(-c2nc(-c3cccc4c3CC[C@@H]4NCCO)no2)cc1C#N` it is 3.24 ± 0.4%.
Same read-out and setting: for `N#C/C(=C1/SC[C@H](c2ccc(Cl)cc2Cl)S1)n1ccnc1` the value was 3.11 ± 0.38%.
The same measure, in the same setting: the figure for `Cc1[nH]c2ccccc2c1CCNCc1ccc(/C=C/C(=O)NO)cc1` is 6.83 ± 2.5%; for `O=C(Nc1ccc(N2CCN(C(=O)c3ccccc3)CC2)cc1)c1ccc2c(c1)OCO2` it is 5.03 ± 1.4%; for `O=C(Nc1ccc(-c2ccccc2)cc1)C1=C(O)C(Cc2ccccc2)OC1=O` (centres undefined) it is 5.44 ± 3.9%.
For the compound `NC(=O)c1ccc(I)c([N+](=O)[O-])c1`, the progeny production was 1.54 ± 0.63%.
The same measure, in the same setting: for `CC(=O)O[C@H]1C[C@@]2(C)[C@@H](C[C@@H](O)[C@H]3[C@@]4(C)CC[C@@H](O)[C@@H](C)[C@@H]4CC[C@@]32C)/C1=C(\CCC=C(C)C)C(=O)O` the value was 6.24 ± 2.3%; for `COc1ccc2c(c1)cc(CNC(=O)c1cc3ccccc3o1)n2CC(=O)O`, 3.92 ± 2.4%; for `COCCn1cnc2c(O)nc(Nc3ccccc3)nc21`, 8.43 ± 4.5%.
The compound `Fc1cccc(Cl)c1C1CC(c2ccc(Cl)cc2)Nc2nnnn21` (centres undefined) gave a progeny production of 4.5 ± 4.2%.
Same read-out and setting: for `CCOC(=O)N[C@@H]1CC[C@@H]2[C@@H](C1)C[C@H]1C(=O)O[C@H](C)[C@H]1[C@H]2/C=C/c1ccc(-c2cccc(F)c2)cn1` the value was 4.47 ± 3.1%.
Same read-out and setting: for `O=C(Nc1ncc(Cc2cccc3ccccc23)s1)C1CCCCC1` the value was 8.93 ± 0.69%.
Same read-out and setting: the figure for `COc1ccc2nc(-c3ccccc3)cc(O)c2c1` is 10.7 ± 7.9%; for `O[C@@](Cn1cnnn1)(c1ccc(F)cc1F)C(F)(F)c1ccc(-c2ccc(OCC(F)(F)F)cc2)cn1` it is 3.9 ± 1.3%.
For the compound `O=C(Cc1ccccc1F)Nc1nc2ccccc2[nH]1`, the progeny production is 4.94 ± 2.8%.
The same measure, in the same setting: the figure for `Cc1ccc(NC(=O)c2ccc(CN3CCN(C)CC3)cc2)cc1Nc1nccc(-c2cccnc2)n1` is 5.07 ± 2.9%; for `O=C(CP(=O)(O)O)NCCc1cccc(Oc2ccccc2)c1` it is 4.04 ± 0.94%.

Staying with this assay, now noted: infection time 6 days; 100 µM.
For `CCCCOC(=O)Nc1cc2nc(C3CCCCC3)[nH]c2cc1N(CC)CC`, the progeny production is 13.5 ± 8.2%.
As to `CCCNc1ccc(S(=O)(=O)Nc2cc(C)on2)cc1`, the progeny production is 14 ± 3.8%.
The same measure, in the same setting: the figure for `Cc1cccc(C)c1C(=O)Nc1nc(-c2ccccn2)cc2ccccc12` is 6.64 ± 4.7%; for `CC(C)Oc1ccc(-c2nc(-c3cccc4c3CC[C@@H]4NCCO)no2)cc1C#N` it is 4.7 ± 2.8%; for `N#C/C(=C1/SC[C@H](c2ccc(Cl)cc2Cl)S1)n1ccnc1` it is 4.59 ± 2.5%.
On the same count and under the same terms, the figure for `Cc1[nH]c2ccccc2c1CCNCc1ccc(/C=C/C(=O)NO)cc1` is 9.79 ± 7.8%; for `O=C(Nc1ccc(N2CCN(C(=O)c3ccccc3)CC2)cc1)c1ccc2c(c1)OCO2` it is 15.6 ± 10%; for `O=C(Nc1ccc(-c2ccccc2)cc1)C1=C(O)C(Cc2ccccc2)OC1=O` (centres undefined) it is 6.02 ± 4.2%.
For `NC(=O)c1ccc(I)c([N+](=O)[O-])c1`, the progeny production was determined as 10 ± 2.6%.
For `CC(=O)O[C@H]1C[C@@]2(C)[C@@H](C[C@@H](O)[C@H]3[C@@]4(C)CC[C@@H](O)[C@@H](C)[C@@H]4CC[C@@]32C)/C1=C(\CCC=C(C)C)C(=O)O`, the progeny production amounted to 16.9 ± 9.1%.
Still for that read-out and setting: the figure for `COc1ccc2c(c1)cc(CNC(=O)c1cc3ccccc3o1)n2CC(=O)O` is 17.7 ± 17%.
Regarding `COCCn1cnc2c(O)nc(Nc3ccccc3)nc21`, the progeny production was found to be 17.6 ± 6.1%.
On the same count and under the same terms, for `Fc1cccc(Cl)c1C1CC(c2ccc(Cl)cc2)Nc2nnnn21` (centres undefined) the value was 7.47 ± 2.1%; for `CCOC(=O)N[C@@H]1CC[C@@H]2[C@@H](C1)C[C@H]1C(=O)O[C@H](C)[C@H]1[C@H]2/C=C/c1ccc(-c2cccc(F)c2)cn1`, 9.38 ± 3.8%; for `O=C(Nc1ncc(Cc2cccc3ccccc23)s1)C1CCCCC1`, 13 ± 5.7%.
The same measure, in the same setting: for `COc1ccc2nc(-c3ccccc3)cc(O)c2c1` the value was 8.32 ± 3.4%.
`O[C@@](Cn1cnnn1)(c1ccc(F)cc1F)C(F)(F)c1ccc(-c2ccc(OCC(F)(F)F)cc2)cn1` displayed a progeny production of 11.8 ± 2.2%.
`O=C(Cc1ccccc1F)Nc1nc2ccccc2[nH]1` had a progeny production of 8.29 ± 4.9%.
The same measure, in the same setting: the figure for `Cc1ccc(NC(=O)c2ccc(CN3CCN(C)CC3)cc2)cc1Nc1nccc(-c2cccnc2)n1` is 9.12 ± 3.8%.
